High-throughput results deposited in PubChem BioAssay by National Center for Advancing Translational Sciences (NCATS).
Shown is part of a subset that was picked to be rich in hits.
HTT aggregate: qHTS Multiplex Assay to Identify Dual Action Probes in a Cell Model of Huntington: Aggregate Formation (GFP); PC12 HttQ103-GFP aggregates, Acumen cytometry, 40 h; Potency, µM (doses to about 46.1 µM), usual class: inhibitors; actives 1.1% (n = 220,000); also: nearly all actives have a fitted effect of over 60% in size
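Aggregates are detected as GFP objects 1–25 µm with signal 6 STDEV over background in lysates of induced PC12 cells. These carry Huntingtin exon 1 with 103 glutamines fused to GFP under an ecdysone promoter; compounds titrated.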
PI4K2A inh: qHTS for small molecular inhibitors of PI4K2A. AID 1346378, 2018. activity change, negative = inhibition, % at 76.9 µM. purified PI4K2A, ADP-Glo luminescence, 1 h; active compounds read low. actives 0.13% (n = 420,000); in the data active = activity change below about -50%; inconclusive = mostly about -30% to -49%
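In this quantitative HTS, ADP production by PI4K2A was quantified luminescently after 1 h at ambient temperature; 100 microM adenosine served as plate-quality control.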
GALK inhibitor: qHTS Assay for Inhibitors of Human Galactokinase (GALK). Purified GALK, Kinase-Glo residual ATP luminescence. Potency, µM (top dose mostly 57.5 µM), hits mostly inhibitors. actives 0.007% (n = 270,000). AID 1868, 2009
Target sequence (P51570 whole entry, looked up): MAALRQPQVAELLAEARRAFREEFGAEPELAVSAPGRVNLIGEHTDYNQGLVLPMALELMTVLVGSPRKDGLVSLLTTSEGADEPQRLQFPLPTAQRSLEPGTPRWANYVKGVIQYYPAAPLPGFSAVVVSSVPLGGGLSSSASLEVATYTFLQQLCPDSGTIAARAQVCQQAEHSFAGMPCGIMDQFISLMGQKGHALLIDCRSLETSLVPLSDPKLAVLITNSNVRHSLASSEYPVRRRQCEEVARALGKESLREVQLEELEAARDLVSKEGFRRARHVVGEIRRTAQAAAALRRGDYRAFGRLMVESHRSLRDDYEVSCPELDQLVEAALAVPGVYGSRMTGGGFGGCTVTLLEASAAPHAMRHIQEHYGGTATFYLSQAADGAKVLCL
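GALK at 5 nM final was combined with compound, 35 uM ATP and 100 uM galactose in HEPES pH8.0 with MgCl2 and DTT. The reaction ran one hour at room temperature before luminescent ATP detection.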
HTT cytoprotect: qHTS Multiplex Assay to Identify Dual Action Probes in a Cell Model of Huntington: Cytoprotection (ATP). PC12 HTT-Q103 induced, cytoprotection, ATP luminescence, 40 h. Potency, µM (doses to about 56.4 µM), actives largely listed as activators. AID 1471, 2008. actives 0.14% (n = 230,000); also: nearly all actives have a fitted effect of over 45% in size
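Stable PC12 Q103-GFP cells in serum-supplemented, phenol red-free DMEM; induction by tebufenozide at 100 nM final; compound dose series; cell viability quantified luminescently from ATP.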
Of the large screens only hits and unclear results are named; the others gave an inactive call. Unless noted, calls follow the shape of the dose curve; as a rule, active = well fitted curve in the direction sought with a large enough effect; inconclusive = small, poorly fitted or top-dose-only effect, or another doubt; inactive = no such curve, though single readings can be large; an effect the other way counts as inactive or inconclusive.

O=Cc1ccc(N2CCN(S(=O)(=O)c3ccc4c(c3)CC(=O)N4)CC2)cc1	PI4K2A inh -56 (no result: HTT aggregate, GALK inhibitor, HTT cytoprotect)
CC(=O)NC(c1cccs1)c1cc([N+](=O)[O-])c2cccnc2c1O (stereo unspecified)	HTT aggregate 3.2µM (no result: GALK inhibitor)
OCC1O[C@H]([S-])[C@H](O)[C@@H](O)[C@@H]1O.[Au+] (stereo partly specified)	PI4K2A inh -55.1 (no result: HTT aggregate, GALK inhibitor, HTT cytoprotect)
Cc1ccc(-c2nc(-c3ccccn3)no2)cc1	PI4K2A inh -75.5
O=C(CCCN1CCN(c2ccc(F)cc2)CC1)NC1c2ccccc2CSc2ccccc21 (stereo unspecified)	none (no result: HTT aggregate, GALK inhibitor, HTT cytoprotect)
O=C(CCCl)NCc1ccccc1	none (no result: HTT aggregate, GALK inhibitor, HTT cytoprotect)
CC/C=C\C/C=C\C/C=C\C/C=C\C/C=C\C/C=C\CCC(=O)O[C@H](COCCCCCCCCCCCCCCCC)COP(=O)([O-])OCC[N+](C)(C)C	none (no result: HTT aggregate, PI4K2A inh, GALK inhibitor)
CCOC(=O)c1cnc2sc3c(n2c1=O)CCCC3	HTT aggregate 8.9µM
CCOc1cc(CNc2ccc(Br)cc2)cc(Br)c1OCC(=O)NC(C)(C)C	HTT aggregate inconclusive
O=C1N=c2ccccc2=C1c1sc(Nc2ccc(O)cc2)nc1O	PI4K2A inh -64.7
c1ccc(CCc2nn3c(-c4ccncc4)nnc3s2)cc1	HTT aggregate 1.1µM
N#Cc1ccccc1-c1ccc2ncnc(NCc3ccccc3)c2c1	none (no result: HTT aggregate, PI4K2A inh, GALK inhibitor)
COc1cc(S(N)(=O)=O)cc(C(=O)O)c1OC	none (no result: HTT aggregate, GALK inhibitor, HTT cytoprotect)
O=C(COC(=O)CCSc1ccc(Cl)cc1)NCc1ccccc1Cl	HTT aggregate 16µM (no result: HTT cytoprotect)
S=C(NCCC(c1ccccc1)c1ccccc1)Nc1ccc(Cl)cc1	HTT aggregate inconclusive
CCN(CC)c1ccc(N=Cc2ccc(N(CC)CC)cc2O)cc1	none
Cc1cc(=O)n(Cc2ccccc2)c(O)c1C#N	none (no result: HTT aggregate, HTT cytoprotect)
COc1ccc(OCc2nn3c(Cn4cnc5ccccc54)nnc3s2)cc1	HTT aggregate 25.1µM
O=C(Nc1ccc2c(c1)CCC2)C1CCN(c2c3c(nc4ncnn24)CCC3)CC1	HTT aggregate 11µM
O=C(O)c1ccc(N=NNc2cccc([N+](=O)[O-])c2)cc1	none
Cc1ccc(-n2c(O)c(/C=N/NC(=O)C3COc4ccccc4O3)c3ccccc3c2=O)cc1 (stereo unspecified)	HTT aggregate inconclusive (no result: HTT cytoprotect)
COc1ccc(-c2cc3nc(CCl)[nH]c(=O)c3s2)cc1	PI4K2A inh -50.3 (no result: HTT aggregate, HTT cytoprotect)
CC(CC(C#N)(c1ccccc1)C(C)C)N(C)C (stereo unspecified)	none (no result: HTT aggregate, GALK inhibitor, HTT cytoprotect)
Cc1c(C#N)c(NC(=O)CCl)n(Cc2ccccc2)c1C	HTT aggregate 4µM
CCn1c2ccccc2c2cnc(N=CN(C)C)c(C#N)c21	HTT aggregate 8.9µM
COC(=O)[C@]12C[C@H](CC(=O)NCc3ccc(C)o3)C(=O)N(Cc3cccc4ccccc34)C1=C[C@H](C(C)C)O[C@@H]2C1CC1	none (no result: HTT aggregate, GALK inhibitor, HTT cytoprotect)
O=C(NCc1ccccc1)OCCN1C(=O)CCC12CCC(c1ccc(Cl)cc1)CC2 (stereo unspecified)	none (no result: HTT aggregate, GALK inhibitor, HTT cytoprotect)
COc1ccc2[nH]c(S(=O)Cc3ncc(C)c(OC)c3C)nc2n1 (stereo unspecified)	HTT cytoprotect inconclusive (no result: GALK inhibitor)
OC[C@H]1OC(O)[C@H](O)[C@@H](O)[C@H]1O (stereo partly specified)	none (no result: HTT aggregate, GALK inhibitor, HTT cytoprotect)
COc1cccc(CC(=O)N2CCc3nc(-c4ccc(OC)cc4C)c4c(c3C2)CO[C@@H](c2ccccc2)C4)c1	none (no result: HTT aggregate, PI4K2A inh, GALK inhibitor)
COc1ccc(Nc2ncnc3ccccc23)cc1	HTT aggregate 11µM
CCOc1ccc(NC(=S)N2CCCN(Cc3cc(C)ccc3C)C2)cc1	HTT aggregate 28.2µM
CC(C)c1cc(C(C)C)c(S(=O)(=O)N2CCC(c3cn4ccccc4n3)CC2)c(C(C)C)c1	none (no result: HTT aggregate, GALK inhibitor, HTT cytoprotect)
Cc1cccc2cc(-c3ccccc3)c(-c3ccccc3)c[n+]12	HTT aggregate 18µM (no result: HTT cytoprotect)
CCOC(=O)C1C[C@@H](O)C=CC1=O (stereo partly specified)	none (no result: HTT aggregate, GALK inhibitor, HTT cytoprotect)
COc1cc(NC(=S)N2CCN(c3ccccn3)CC2)cc(OC)c1	HTT aggregate 8.91µM
COc1cccc(N=Nc2c(N)[nH]n3c(=O)cc(-c4ccccc4)nc23)c1	HTT aggregate 10µM (no result: GALK inhibitor)
CN(CCc1ccccn1)C(=O)c1cc2ccccn2n1	none (no result: HTT aggregate, GALK inhibitor, HTT cytoprotect)
Cc1occc1C(=O)N/N=C/c1ccc(-c2ccccc2)cc1	PI4K2A inh -78 (no result: HTT aggregate, HTT cytoprotect)
O=C(CSc1nc2ccccc2c2nc3ccccc3n12)NCc1ccco1	PI4K2A inh -53
NC(=O)c1sc2nc3c(c(-c4cccs4)c2c1N)CCCC3	HTT cytoprotect 16µM (no result: HTT aggregate, PI4K2A inh, GALK inhibitor)
O=C(Cn1nnc2ccccc2c1=O)N1CCCc2ccccc21	none
Cc1ccc(Cl)cc1NC(=O)CC(O)(C(F)(F)F)C(F)(F)F	HTT aggregate 15.8µM
Cn1nnc(-c2ccc(OCc3ccccc3F)cc2)n1	PI4K2A inh -56.3
Cc1c(C#N)c(NC(=O)CCl)n(Cc2ccc(F)cc2)c1C	HTT aggregate 6.3µM
O=C(NCc1cccnc1)c1ccc(COc2ccc3c(c2)CCC3)o1	HTT aggregate 8.9µM
CCC(=O)OCCNc1cc(Sc2nccn2C)c2nonc2c1[N+](=O)[O-]	HTT aggregate 7.1µM
CCCN1CCCc2cc(CN)ccc21	HTT aggregate 13µM, PI4K2A inh inconclusive
COc1ccc2nc(NC(=O)c3ccoc3C)sc2c1	PI4K2A inh -84.5
CCN(c1ccccc1)S(=O)(=O)c1ccc(Oc2ccccc2C(C)=O)nc1	none (no result: HTT aggregate, GALK inhibitor, HTT cytoprotect)
Brc1ccc2ncnc(NCc3ccccc3)c2c1	HTT aggregate 2.2µM
CC(=O)/C(=C/c1ccccc1)C(=O)Nc1ccccc1C	none
Cc1nn(CC(=O)N/N=C/c2cccs2)c(C)c1[N+](=O)[O-]	none
Cc1ccc(-c2csc(NC(=O)C3CC(=O)N(Cc4ccco4)C3)n2)cc1 (stereo unspecified)	none
C[C@H](CCCC(C)(C)O)[C@H]1CC[C@H]2[C@@H]3CC=C4C[C@@H](O)CC[C@]4(C)[C@H]3CC[C@]12C	none (no result: PI4K2A inh, GALK inhibitor)
Cc1cc(C)nc(SCc2ccc(F)cc2)n1	HTT aggregate inconclusive, HTT cytoprotect 3.16µM
CC(=O)O[C@H]1CC[C@@]2(C)[C@@H](CC[C@@]3(C)[C@H]2C(=O)C=C2[C@H]4C[C@](C)(C(=O)OCCN5CCCCC5)CC[C@]4(C)CC[C@@]23C)C1(C)C	none (no result: HTT aggregate, PI4K2A inh, GALK inhibitor)
COc1ccccc1/C=C/C=N/NC(=O)Cc1cccn1C	none
